Assay outcomes from PubChem.
An excerpt weighted towards active compounds, which were near 10% of everything screened.
HP1b chromo inh: blocks HP1-beta chromodomain binding to methylated histone tails | P83916 | AlphaScreen HP1-beta / biotin-H3K9me3 peptide binding | Potency, µM (highest dose often 114 µM), for the others: top-dose activity change, negative = inhibition, usual class: inhibitors | 390,000 tested, 0.56% active; note: nearly all actives have a fitted effect of over 70% in size
Target sequence (P83916 whole entry, looked up): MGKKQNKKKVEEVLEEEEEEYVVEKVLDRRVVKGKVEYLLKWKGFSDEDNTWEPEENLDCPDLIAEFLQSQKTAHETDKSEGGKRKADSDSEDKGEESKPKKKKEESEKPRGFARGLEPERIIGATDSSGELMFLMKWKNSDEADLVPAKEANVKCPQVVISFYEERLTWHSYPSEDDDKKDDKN
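Compound inhibition of the preformed complex between 50 nM HP1-beta and 50 nM biotinylated H3K9me3 peptide was read by AlphaScreen. Buffer was PBS pH 7.4 with 0.01% Tween-20. Incubations ran 30 min at room temperature, with 10 ug/mL donor/acceptor beads.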
JMJD2A Tudor inh: inhibitors of human JMJD2A Tudor domain; O75164; AlphaScreen JMJD2A-Tudor / H3K4me3 peptide binding; Potency, µM (titrated, usually from 114 µM), for inactives: top-dose activity change, negative = inhibition, most hits filed as inhibitors; 390,000 tested, 4.4% active; AID 504339; note: % is set by controls: 0 for no effect and ±100 for the full control effect; nearly all actives have a fitted effect of over 50% in size
GLS inhibitor: inhibitors of human glutaminase (GLS). GLS enzymatic activity, qHTS titration. Potency, µM (series often up to 45.5 µM), for the others: at the highest dose activity change, negative = inhibition, usual class: inhibitors. 410,000 tested, 0.21% active. AID 624170; note: % is set by controls: 0 for no effect and ±100 for the full control effect
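Compounds were pin-transferred onto hKGA, after which L-glutamine (1 mM solution) and a detection mix of glutamate oxidase, HRP and Amplex Red were added. Initial and 30 min RT fluorescence reads were collected.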
BAZ2B block: inhibitors of human BAZ2B bromodomain; Q9UIF8; AlphaScreen BAZ2B-H3K14Ac peptide displacement; Potency, µM (top dose mostly 114 µM), without a hit: at the highest dose activity change, negative = inhibition, most hits filed as inhibitors; 360,000 tested, 4.4% active; AID 504333; note: % is set by controls: 0 for no effect and ±100 for the full control effect; nearly all actives have a fitted effect of over 60% in size
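AlphaScreen luminescence quantifies BAZ2B engagement of H3K14Ac peptide; the protein and biotinylated peptide are both at 50 nM final, buffer PBS pH 7.4 with 0.01% Tween-20, all steps at room temperature.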
G9a block: inhibitors of human histone lysine methyltransferase G9a. G9a H3K9 monomethylation, AlphaScreen, 2 h. Potency, µM (doses to about 102 µM), for inactives: top-dose activity, negative = inhibition, actives largely listed as inhibitors. 350,000 tested, 8.8% active. AID 504332; note: % is set by controls: 0 for no effect and ±100 for the full control effect; nearly all actives have a fitted effect of over 75% in size
Target sequence (Q96KQ7 913-1193 limits assumed): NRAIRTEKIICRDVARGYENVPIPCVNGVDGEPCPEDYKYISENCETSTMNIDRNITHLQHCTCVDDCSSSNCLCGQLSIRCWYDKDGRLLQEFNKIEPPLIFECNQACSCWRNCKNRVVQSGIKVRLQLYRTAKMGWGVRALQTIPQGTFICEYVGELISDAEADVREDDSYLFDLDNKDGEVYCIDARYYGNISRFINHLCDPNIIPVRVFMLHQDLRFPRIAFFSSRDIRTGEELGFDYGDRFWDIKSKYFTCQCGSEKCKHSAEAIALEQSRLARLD
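Chemiluminescent proximity detection of H3K9 monomethylation, read after 10 min bead incubation in the dark. Reaction: 20 nM G9a, 500 nM biotin-H3K9 peptide, 20 uM SAM cofactor, 2 h, room temperature, following 15 min enzyme-compound preincubation.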
* hit, by the source's call; ? = inconclusive; / = no result given; [ ] = dose if it differs, or a comment. Calls come from the whole dose curve; as a rule, active = well fitted curve in the direction sought with a large enough effect; inconclusive = small, poorly fitted or top-dose-only effect, or another doubt; inactive = no such curve, though single readings can be large; an effect the other way counts as inactive or inconclusive. Potency is the fitted concentration of half-maximal effect.

SMILES | HP1b chromo inh | JMJD2A Tudor inh | GLS inhibitor | BAZ2B block | G9a block
CCN(CC)Cc1cc(Nc2c3ccccc3nc3c4ccccc4n(C)c23)cc(CN(CC)CC)c1O | ? | 44.7µM* | 22.7% | / | /
Cc1cc(C)nc(-n2nc(C)c3c(C(F)F)cc(C)nc32)n1 | 31.3% | -7.5% | -2.6% | -2.9% | -25.1%
Nc1nc(N)c(-c2cccc(C(F)(F)F)c2)c(Cc2cccc(C(F)(F)F)c2)n1 | 18.5% | -22.2% | -0.9% | / | /
COc1ccc(C(=O)CSc2nnc(-c3cccnc3)n2Cc2ccco2)cc1 | 47.9% | -7.1% | 12.7% | -4.8% | 50.1µM*
CCOc1ccccc1OCC(=O)Nc1ccc(N2CCCCC2)cc1 | 16.5% | ? | 9.3% | -38.1% | ?
CCn1nc([N+](=O)[O-])c2c(-c3nc4ccccc4o3)c(N)n(CCCOC)c2c1=O | -1.3% | ? | 0.5% | 56.2µM* | ?
CCCn1c(NCc2ccccn2)nc2ccccc21 | 12.0% | 20µM* | 24.3% | 56.2µM* | 5.62µM*
CCN(CC)S(=O)(=O)c1ccc(N2CCOCC2)c(NC(=O)c2cc(C)cc(C)c2)c1 | 9.1% | -8.7% | 7.7% | 10.4% | -0.4%[59 µM]
Cc1nn(CCCC(=O)Nc2sc3c(c2C#N)CCC3)c(C)c1[N+](=O)[O-] | ? | ? | -8.0% | ? | 31.6µM*
CC(C)=CCc1c(-c2ccc(O)cc2O)oc2c3c(cc(O)c2c1=O)OC(C)(C)C=C3 | -7.6% | ? | 3.7% | / | /
Cc1nnsc1C(=O)NNC(=O)c1ccc(C(F)(F)F)cc1 | 17.7% | -7.2% | 2.5% | -6.8% | /
Cc1cc2c(c(=O)o1)C1O[C@](c3ccsc3)(Cc3cc(C#N)ccc31)O2 | / | / | / | ? | 6.9%[2.33 µM]
CCOC(=O)c1cnc(-n2[nH]c(C)c(Cc3ccccc3)c2=O)[nH]c1=O | 61.3% | 7.94µM* | -3.2% | 2µM* | 33.4%[12.7 µM]
C#CCOCCOCCOCCNc1nc(N2CCN(C(=O)[C@H](CCCCN)n3cc(CN)nn3)CC2)nc(N2CCN(C(=O)[C@H](CCCN=C(N)N)n3cc(C(N)[C@H](C)CC)nn3)CC2)n1 (stereo partly specified) | 18.1% | 79.4µM* | -1.4% | / | /
CCCCC(=O)Nc1nnc(CCc2ccccc2)s1 | 23.8% | -10.6% | 0.0% | ? | 11.6%
CCC(C)(C)NC(=O)C(c1ccc(F)cc1)N(Cc1ccco1)C(=O)c1cnccn1 (stereo unspecified) | 49.7% | -18.3% | -1.8% | -7.1% | -1.3%[12.7 µM]
COc1ccc(N2CCN(C(=O)c3cnn(-c4ccc(OC)cc4)c3C3CCN(C(=O)OC(C)(C)C)CC3)CC2)cc1 | 15.0% | -35.6% | 12.6% | -12.5%[57.1 µM] | 14.1µM*
O=C1SC(SCc2ccccc2Cl)=N/C1=C\c1ccc(C(=O)O)cc1 | 40.8% | -17.5% | ? | 3.3% | 39.8µM*
COc1nccnc1NS(=O)(=O)c1ccc(N=Cc2c(C)[nH]n(-c3ccccc3)c2=O)cc1 | 8.3% | -21.3% | 8.5% | ? | 56.2µM*
Cc1ccc(C)c(N2C(=N)S/C(=C\c3ccc(-c4ccccc4C(=O)O)o3)C2=O)c1 | -37.7% | 31.6µM* | 0.0% | 20µM* | 2.24µM*
Cc1ccc(-n2c(C)cc(C(=O)CSc3nnnn3C)c2C)cc1 | -17.7% | ? | -3.7% | 50.1µM* | 14.1µM*
O=C1NC(=S)N/C1=C\c1ccc(N2CCOCC2)cc1 | 0.1% | 20µM* | -16.2% | -8.6% | ?
O=C(O)c1ccc(Cl)c(NC(=S)NC(=O)c2ccccc2[N+](=O)[O-])c1 | -0.7% | -3.4%[57.1 µM] | 12.2% | -0.7% | 31.6µM*
O=C(CSc1nnc(-c2ccccc2F)o1)NC1CC1 | 9.8% | -1.7% | -0.2% | / | /
Cc1ccc(/C=C2\Sc3ccccc3C2=O)s1 | -15.7% | -26.5% | -0.2% | 8.91µM* | 11.6%[0.501 µM]
SMILES | HP1b chromo inh | JMJD2A Tudor inh | GLS inhibitor | BAZ2B block | G9a block
CCOc1ccccc1NC(=O)C(=O)N/N=C/c1ccc([N+](=O)[O-])cc1 | 27.6% | 3.8% | -3.6% | -9.6% | -0.7%
CC1CCc2[nH]c3ccc(C(=O)NCC4CCCO4)cc3c2C1 (stereo unspecified) | ? | ? | 7.1% | -38.1% | 44.7µM*
CCCCN(C)CCCNC(=O)c1cccc(N2CCCC2=O)c1 | 32.8% | -1.5% | -0.1% | 4.1% | -3.7%
COc1cccc(C(C)(O)c2nc(-c3csc4ccccc34)cs2)c1 (stereo unspecified) | / | / | -1.4% | / | /
COc1cccc(OC)c1C(=O)Nc1sc2c(c1C(N)=O)CCN(Cc1ccccc1)C2 | 16.0% | -30.6% | 18.6% | -31.6% | 79.4µM*
CCOC(=O)c1ccc(NC2c3ncccc3C(=O)N2Cc2ccc(F)cc2)cc1 (stereo unspecified) | 33.7% | -20.4% | -5.1% | ? | -11.3%[59 µM]
